Screens from PubChem BioAssay.
Most compounds without a hit are left out; they make up all but 19% or so of the library.
TDP1 cell CPT: DT40-hTDP1 cell growth loss with CPT; chicken DT40 Tdp1-/-;hTDP1 cells + 20 nM CPT, ATP luminescence, 48 h; Potency, µM (doses to about 46.2 µM), for inactives: top-dose activity change, negative = growth inhibition, actives largely listed as inhibitors; 420,000 tested, 12% active; AID 686979; further: nearly all actives have a fitted effect of over 55% in size
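Chicken DT40 Tdp1-/- cells stably complemented with human TDP1 were seeded at 400 cells/well in medium containing 20 nM camptothecin, exposed to pin-transferred compounds, and grown at 37 °C for at least 48 hr. Viability was read as ATP luminescence.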
HT1080 IDH1KD tx: toxicity to HT-1080 IDH1 knockdown cells (counter line). HT-1080 IDH1 knockdown viability, ATP luminescence, 48 h. Potency, µM (doses to about 46.1 µM), without a hit: at the top dose activity, negative = toxicity, hits mostly cytotoxic. 360,000 tested, 2% active. AID 686971;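 further: 0% = DMSO wells and -100% = cell-free medium wells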
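CellTiter-Glo luminescence after 48 h compound exposure at 37 degrees C of IDH1-knockdown HT-1080 cells in 5% FBS RPMI. %Activity scaled between DMSO wells and cell-free media wells, with curves fitted and assigned curve classes.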
KB-V1 cytotox: KB-V1 MDR subline cytotoxicity. KB-V1 MDR cells viability, CellTiter-Glo, 72 h. Potency, µM (titrated, usually from 46.1 µM), most hits filed as cytotoxic. 400,000 tested, 3.4% active; further: nearly all actives have a fitted effect of over 60% in size
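KB-V1 MDR subline cells in DMEM (phenol-red free, 10% FBS) exposed to compounds in qHTS concentration series for 72 h at 37 degrees C. Viability read by CellTiter-Glo luminescence; concentration-effect curves fitted after normalization and correction.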
HT1080NT lethal: kills 2HG-producing HT-1080-NT fibrosarcoma cells. HT-1080-NT fibrosarcoma viability, CellTiter-Glo ATP luminescence, 48 h. Potency, µM (titrated, usually from 46.1 µM), without a hit: at the top dose activity, negative = less viability, usual class: cytotoxic. 360,000 tested, 1.6% active. AID 686970;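 further: NT is the 2HG producing partner of a matched IDH1 knockdown line; 0% = DMSO-treated cells and -100% = media-only wells without cells; nearly all actives have a fitted effect of over 55% in size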
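750 cells/well, RPMI + 5% FBS; 2 h settle, compound pin-transfer, 48 h at 37 degrees C. CellTiter-Glo 10 min RT, luminescence. Normalized to DMSO and media-only wells.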
DT40 TDP1 no CPT: qHTS for Inhibitors of human tyrosyl-DNA phosphodiesterase 1 (TDP1): qHTS in cells in absence of CPT. DT40 Tdp1-/- hTDP1 cells, no CPT, ATP luminescence, 48 h. Potency, µM (highest dose often 46.2 µM), without a hit: at the highest dose activity change, negative = growth inhibition, most hits filed as inhibitors. 420,000 tested, 15% active. AID 686978, 2013; further: nearly all actives have a fitted effect of over 55% in size
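DT40 Tdp1-/-;hTDP1 cells, no CPT (DMSO vehicle only), 400 cells/well; compounds pin-transferred; ≥48 hr, 37 °C; CellTiter-Glo 30 min RT dark, luminescence read.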
KB-3-1 cytotox: KB-3-1 parental cell cytotoxicity | KB-3-1 viability, CellTiter-Glo ATP luminescence, 72 h | 400,000 tested, 1.4% active | Potency, µM (titrated, usually from 46.1 µM), actives largely listed as cytotoxic | AID 1347075; further: nearly all actives have a fitted effect of over 60% in size
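Here the drug-naive KB-3-1 line serves as comparator for MDR sub-line selectivity; cells received compound titrations, 72 h at 37 °C, then CellTiter-Glo readout.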
* marks the source's active call; other numbers are inactive results; i = inactive; ? = inconclusive; · = no result given; [ ] = another dose, or the depositor's remark. The call rests on the fitted dose curve; in most records, active means well fitted curve in the direction sought with a large enough effect; inconclusive means small, poorly fitted or top-dose-only effect, or another doubt; inactive means no such curve, though single readings can be large; an effect the other way counts as inactive or inconclusive. Unless noted, on the % scale 0 is the no-effect control and ±100 the full control effect; potency means the concentration at half of the fitted maximal effect.

SMILES	TDP1 cell CPT	HT1080 IDH1KD tx	KB-V1 cytotox	HT1080NT lethal	DT40 TDP1 no CPT	KB-3-1 cytotox
CC(=O)c1sc(NC(=O)c2cc(-c3ccccc3)nn2-c2ccccc2)nc1C	8.2µM*	12%	?	22%	6.5µM*	?
O=C(Nc1ccccn1)c1cc2ccccc2o1	10µM*	?	?	?	?	?
CCOC(=O)c1c(NC(=O)CN2CCCc3ccccc32)sc(C)c1C	?	?	i	-13%	?	?
COCCn1c(SCc2csc(-c3ccccc3)n2)nc2ccccc21	16µM*	-28%	8.2µM*	?	18µM*	16µM*
CC(C)c1ccc(NC(=O)C2CCN(C(=O)c3ccc(F)cc3)CC2)cc1	?	·	?	·	8.2µM*	i
CCc1ccc(C2C(C#N)=C(N)C(C#N)(C#N)C3=CCC(C(C)(C)C)CC32)cc1 (centres undefined)	?	-25%	?	-12%	15µM*	?
Cc1ccc(S(=O)(=O)Nc2cccc(C(=O)NCC(c3ccco3)N(C)C)c2)cc1F (centres undefined)	?	4%	i	7%	21µM*	i
O=C(NC(Cc1c[nH]c2ccccc12)C(=O)N/N=C/c1ccc(Cl)cc1)c1cccs1 (centres undefined)	12µM*	?	i	?	?	i
O=C(NC1CC1)C1=C[C@@H](c2ccc(Br)cc2)C[C@@H](OCc2ccc(CO)cc2)O1	?	2%	i	1%	?	i
N#Cc1cnn(-c2ccccc2)c1N	-14%	3%[9.24 µM]	i	-14%	-6%	i
NS(=O)(=O)c1cccc(NC(=O)COC(=O)CN2C(=O)c3ccccc3C2=O)c1	-1%	8%	i	2%	-2%	i
COc1ccccc1N1CCN(/N=C/c2ccc(Cl)c([N+](=O)[O-])c2)CC1	?	-8%	i	3%	?	i
CC1(C(=O)NCc2ccccn2)C=CCN1C(=O)c1ccccc1 (centres undefined)	13%	3%	i	5%	2%	i
CCCn1c(SC(C)C(=O)NCC2CCCO2)nc2sc3c(c2c1=O)CCC3 (centres undefined)	?	-2%	i	-6%	?	i
c1ccc(C(c2ccccc2)N2CCC3(CCNCC3)CC2)cc1	5.8µM*	·	·	·	2.6µM*	·
CC(=O)c1ccc(OCC(O)CN(C)Cc2cccs2)cc1 (centres undefined)	-19%	-3%	i	2%	-28%	i
CCOC(=O)N1CCN(CC(O)c2c[nH]c3ccccc23)CC1 (centres undefined)	?	-9%	i	-5%	-23%	?
CCC(=O)Nc1ccc(C(=O)CSc2nc(N)cc(N)n2)cc1	11%	9%	i	9%	-1%	i
Cn1c(SCC(=O)NCC2CCCO2)ncc(C(=O)Nc2ccc(Cl)cc2)c1=O (centres undefined)	7.3µM*	3%	i	-1%	9.2µM*	?
CC(=O)c1cccc(NC(=O)CSc2ncc(C(=O)Nc3ccccc3)c(=O)n2C)c1	7.3µM*	-1%	i	-4%	7.3µM*	i
COc1ccc(-c2cc(C(=O)NCC3CCCCC3)[nH]n2)c(C)c1	?	7%	i	4%	?	i
Cc1nc(Nc2nc(CSc3nc4ccccc4[nH]3)cc(=O)[nH]2)nc2ccccc12	4.1µM*	4.6µM*	i	4.1µM*	6.5µM*	?
COc1ccc(CCNC(=S)NCCc2c[nH]c3ccccc23)cc1	?	-8%	?	-1%	?	i
Cc1cc(C)cc(NC(=O)CN2CCc3ccccc3C2)c1	-31%	-9%	i	-1%	-25%	i
O=C(NCc1ccccc1)c1cc(C2COCCN2C(=O)C/C=C/c2ccccc2)on1 (centres undefined)	?	13%	i	-13%	?	i
SMILES	TDP1 cell CPT	HT1080 IDH1KD tx	KB-V1 cytotox	HT1080NT lethal	DT40 TDP1 no CPT	KB-3-1 cytotox
Nc1c(-c2ccc(C(F)(F)F)cc2)nc2ncccn12	-26%	8%	i	3%	?	i
COc1cc(CNn2nnnc2N)ccc1OCc1c(Cl)cccc1Cl	-28%	-17%	15µM*	-21%	?	16µM*
O=C(CCCn1c(=O)c2sccc2n(Cc2ccc(F)cc2)c1=O)NCc1ccco1	26µM*	?	i	10µM*	21µM*	?
COc1ccc(-c2noc(N3CCC(C(=O)Nc4ccc(F)cc4)CC3)n2)cc1	3%	-2%	i	10%	-26%	i
Cc1nc2ccccc2n1C(C)c1nc2ccccc2n1CC(=O)c1ccc(OC(F)(F)F)cc1 (centres undefined)	?	-22%	?	-3%	?	i
O=C1CC(c2cccc(Cl)c2)CC(O)=C1C=NC1CCCC1 (centres undefined)	-13%	8%	21µM*	-2%	-18%	i
COCCNC(=O)C1(C)Cc2c(-c3cccc(C(F)(F)F)c3)ccnc2O1 (centres undefined)	9.2µM*	21µM*	i	?	9.2µM*	?
CCCCNc1ncnc2c1cnn2Cc1ccc(Cl)cc1	9.2µM*	?	i	?	6.5µM*	?
O=C(COC(=O)/C=C/c1ccc(S(=O)(=O)N2CCOCC2)cc1)NCc1ccccc1	7.3µM*	-10%	i	-20%	13µM*	i
O=C(Cc1ccccc1)N/N=C/c1cc2c(cc1Cl)OCO2	?	4%	i	7%	29µM*	i
NC(=O)c1nc(-c2ccccc2)c(-c2ccccc2)[nH]c1=O	0.58µM*	9%	i	-3%	2.3µM*	i
Brc1ccc(CNCc2cccs2)cc1	-6%	14%	i	-2%	-22%	i
Cc1ccc(-n2c(C)nc3c(cnn3-c3ccc(F)cc3)c2=O)cc1	18µM*	?	i	-16%	15µM*	i
Cc1cc2nc(-c3cccc(NC(=O)COc4ccc(C(C)C)cc4)c3)oc2cc1C	21µM*	·	i	·	16µM*	i
CN(C(=S)NC(=O)Cc1ccccc1)c1ccccc1	?	18µM*	i	?	?	i
Cc1ccc(OCCn2cnc(Cl)c2Cl)cc1	6%	-15%	?	-7%	-4%	i
NC(=O)CSc1nnc(-c2ccccc2)c(-c2ccccc2)n1	-4%	2%	i	8%	2%	i
